Holding throughout (assay): PBM; 200 nM protein, PBS
What all share (settings): dsDNA, one strand shown

For test [1], the target named is HOXB9 (Homo sapiens, UniProt P17482 171-250, T197M).
In test [2] the target is HOXA4 (Homo sapiens, UniProt Q00056 201-287, W262R).
Test [3] addresses HOXC9 (Homo sapiens, UniProt P31274 178-260, K195R).
The target of another test is T1, VENTX (Homo sapiens, UniProt O95231 78-163).
T1 sequence: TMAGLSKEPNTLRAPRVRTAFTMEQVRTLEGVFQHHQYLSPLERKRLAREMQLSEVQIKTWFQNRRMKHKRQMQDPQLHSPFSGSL

In test [4] the target is HOXA7 (Homo sapiens, UniProt P31268 116-202).
For test [5], the target named is HOXC10 (Homo sapiens, UniProt Q9NYD6 254-340).
Test [6] deals with HOXB6 (Homo sapiens, UniProt P17509 132-218, K202E).
Test [7] deals with HOXB9 (Homo sapiens, UniProt P17482 171-250).
In test [8] the target is HOXC9 (Homo sapiens, UniProt P31274 178-260).
Test [9] has as its target HOXC9 (Homo sapiens, UniProt P31274 178-260, R193K).
Test [10] addresses HOXA4 (Homo sapiens, UniProt Q00056 201-287).
Test [11] concerns the target HOXC10 (Homo sapiens, UniProt Q9NYD6 254-340, K271E).
A further test concerns the target VAX1 (Homo sapiens, UniProt Q5SQQ9 86-172).
For test [12], the target named is HOXB9 (Homo sapiens, UniProt P17482 171-250, R186Q).
The target in test [13] is HOXC9 (Homo sapiens, UniProt P31274 178-260, R222W).
Another test deals with T2, PAX4 (Homo sapiens, UniProt O43316 9-242, R227W).
T2 sequence: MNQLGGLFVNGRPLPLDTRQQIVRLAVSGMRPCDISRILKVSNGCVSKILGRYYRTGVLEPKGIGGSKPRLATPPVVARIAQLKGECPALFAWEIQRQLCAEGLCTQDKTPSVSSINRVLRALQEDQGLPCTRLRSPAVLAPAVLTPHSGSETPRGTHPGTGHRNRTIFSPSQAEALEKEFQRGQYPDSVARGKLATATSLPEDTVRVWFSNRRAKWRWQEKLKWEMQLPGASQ

For test [14], the target named is HOXA2 (Homo sapiens, UniProt O43364 129-215, Y150S).
In test [15] the target is HOXA7 (Homo sapiens, UniProt P31268 116-202, W177C).
The target in test [16] is HOXA2 (Homo sapiens, UniProt O43364 129-215).
Test [17] addresses HOXB6 (Homo sapiens, UniProt P17509 132-218).

VAX1, sequence (Q5SQQ9 86-172): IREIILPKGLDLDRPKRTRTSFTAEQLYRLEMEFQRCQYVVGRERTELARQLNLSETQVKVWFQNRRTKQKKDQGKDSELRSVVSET
HOXB9 (Homo sapiens, UniProt P17482 171-250, R186Q), sequence (P17482 171-250 R186Q): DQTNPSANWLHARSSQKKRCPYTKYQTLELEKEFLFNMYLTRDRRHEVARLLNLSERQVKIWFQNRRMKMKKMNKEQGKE
HOXC9 (Homo sapiens, UniProt P31274 178-260, R222W), sequence (P31274 178-260 R222W): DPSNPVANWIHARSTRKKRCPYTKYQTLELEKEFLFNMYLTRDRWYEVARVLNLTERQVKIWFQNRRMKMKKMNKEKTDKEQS
HOXA7 (Homo sapiens, UniProt P31268 116-202, W177C), sequence (P31268 116-202 W177C): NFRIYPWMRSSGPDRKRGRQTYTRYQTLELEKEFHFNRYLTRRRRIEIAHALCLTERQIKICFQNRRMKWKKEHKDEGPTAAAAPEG
HOXC10 (Homo sapiens, UniProt Q9NYD6 254-340), sequence (Q9NYD6 254-340): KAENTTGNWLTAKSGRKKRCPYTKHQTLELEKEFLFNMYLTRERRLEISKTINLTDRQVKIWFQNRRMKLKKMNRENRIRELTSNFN
HOXA2 (Homo sapiens, UniProt O43364 129-215), sequence (O43364 129-215): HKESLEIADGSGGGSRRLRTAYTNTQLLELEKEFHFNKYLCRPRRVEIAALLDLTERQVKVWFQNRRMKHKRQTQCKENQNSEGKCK
HOXB6 (Homo sapiens, UniProt P17509 132-218), sequence (P17509 132-218): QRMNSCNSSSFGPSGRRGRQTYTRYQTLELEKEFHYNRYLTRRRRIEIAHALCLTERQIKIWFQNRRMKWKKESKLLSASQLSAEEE
HOXB9 (Homo sapiens, UniProt P17482 171-250, T197M), sequence (P17482 171-250 T197M): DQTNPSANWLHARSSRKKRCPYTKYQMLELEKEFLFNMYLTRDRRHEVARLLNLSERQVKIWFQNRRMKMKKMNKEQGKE
HOXC9 (Homo sapiens, UniProt P31274 178-260, K195R), sequence (P31274 178-260 K195R): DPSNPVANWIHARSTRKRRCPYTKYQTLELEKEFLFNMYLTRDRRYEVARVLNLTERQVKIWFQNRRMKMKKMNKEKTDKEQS
HOXA4 (Homo sapiens, UniProt Q00056 201-287), sequence (Q00056 201-287): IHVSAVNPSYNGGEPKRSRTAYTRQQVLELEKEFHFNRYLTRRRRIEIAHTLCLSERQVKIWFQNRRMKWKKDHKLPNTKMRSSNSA
HOXC9 (Homo sapiens, UniProt P31274 178-260), sequence (P31274 178-260): as the sequence (P31274 178-260 R222W) above, with W45R counted along it
HOXC10 (Homo sapiens, UniProt Q9NYD6 254-340, K271E), sequence (Q9NYD6 254-340 K271E): as the sequence (Q9NYD6 254-340) above, with K18E counted along it
HOXA2 (Homo sapiens, UniProt O43364 129-215, Y150S), sequence (O43364 129-215 Y150S): as the sequence (O43364 129-215) above, with Y22S counted along it
HOXB9 (Homo sapiens, UniProt P17482 171-250), sequence (P17482 171-250): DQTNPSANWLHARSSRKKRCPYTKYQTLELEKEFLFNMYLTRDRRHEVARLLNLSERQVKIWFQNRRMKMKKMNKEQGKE
HOXC9 (Homo sapiens, UniProt P31274 178-260, R193K), sequence (P31274 178-260 R193K): as the sequence (P31274 178-260 R222W) above, with R16K, W45R counted along it
HOXA7 (Homo sapiens, UniProt P31268 116-202), sequence (P31268 116-202): as the sequence (P31268 116-202 W177C) above, with C62W counted along it
HOXA4 (Homo sapiens, UniProt Q00056 201-287, W262R), sequence (Q00056 201-287 W262R): as the sequence (Q00056 201-287) above, with W62R counted along it
HOXB6 (Homo sapiens, UniProt P17509 132-218, K202E), sequence (P17509 132-218 K202E): as the sequence (P17509 132-218) above, with K71E counted along it

Turning to CGTAATTA, the binding signal with HOXB9 [1] is 10.2 upbm affinity estimate (log intensity, higher = more binding, comparable within an allelic series); with HOXA4 [2], 10.7 upbm affinity estimate (log intensity, higher = more binding, comparable within an allelic series); in the test with HOXC9 [3], 12.7 upbm affinity estimate (log intensity, higher = more binding, comparable within an allelic series); with VENTX it was 12.7 upbm affinity estimate (log intensity, higher = more binding, comparable within an allelic series); with HOXA7 [4] it was 12 upbm affinity estimate (log intensity, higher = more binding, comparable within an allelic series); with HOXC10 [5] it was 12.3 upbm affinity estimate (log intensity, higher = more binding, comparable within an allelic series). Further, the binding signal was 10.2 upbm affinity estimate (log intensity, higher = more binding, comparable within an allelic series) in the test with HOXB6 [6]; 11.9 upbm affinity estimate (log intensity, higher = more binding, comparable within an allelic series) in the test with HOXB9 [7]; 12.8 upbm affinity estimate (log intensity, higher = more binding, comparable within an allelic series) in the test with HOXC9 [8]; 12.7 upbm affinity estimate (log intensity, higher = more binding, comparable within an allelic series) with HOXC9 [9]; 14.2 upbm affinity estimate (log intensity, higher = more binding, comparable within an allelic series) with HOXA4 [10]; 12.3 upbm affinity estimate (log intensity, higher = more binding, comparable within an allelic series) with HOXC10 [11]. In addition, the binding signal in the test with VAX1 is 13.6 upbm affinity estimate (log intensity, higher = more binding, comparable within an allelic series); with HOXB9 [12] it was 11.7 upbm affinity estimate (log intensity, higher = more binding, comparable within an allelic series); with HOXC9 [13], 10.9 upbm affinity estimate (log intensity, higher = more binding, comparable within an allelic series); with PAX4 it was 11.1 upbm affinity estimate (log intensity, higher = more binding, comparable within an allelic series); in the test with HOXA2 [14], 11 upbm affinity estimate (log intensity, higher = more binding, comparable within an allelic series); with HOXA7 [15], 8.91 upbm affinity estimate (log intensity, higher = more binding, comparable within an allelic series). The binding signal with HOXA2 [16] is 13.2 upbm affinity estimate (log intensity, higher = more binding, comparable within an allelic series); with HOXB6 [17] it was 12.4 upbm affinity estimate (log intensity, higher = more binding, comparable within an allelic series).

ATTAATTA: the binding signal was 10.6 upbm affinity estimate (log intensity, higher = more binding, comparable within an allelic series) in the test with HOXB9 [1]; 11.1 upbm affinity estimate (log intensity, higher = more binding, comparable within an allelic series) with HOXA4 [2]; 13.3 upbm affinity estimate (log intensity, higher = more binding, comparable within an allelic series) with HOXC9 [3]; 13.2 upbm affinity estimate (log intensity, higher = more binding, comparable within an allelic series) with VENTX; 12.6 upbm affinity estimate (log intensity, higher = more binding, comparable within an allelic series) in the test with HOXA7 [4]; 12.6 upbm affinity estimate (log intensity, higher = more binding, comparable within an allelic series) with HOXC10 [5]. In addition, the binding signal with HOXB6 [6] is 10.4 upbm affinity estimate (log intensity, higher = more binding, comparable within an allelic series); in the test with HOXB9 [7] it was 12.6 upbm affinity estimate (log intensity, higher = more binding, comparable within an allelic series); with HOXC9 [8], 13.2 upbm affinity estimate (log intensity, higher = more binding, comparable within an allelic series); with HOXC9 [9] it was 13.2 upbm affinity estimate (log intensity, higher = more binding, comparable within an allelic series); with HOXA4 [10], 14.4 upbm affinity estimate (log intensity, higher = more binding, comparable within an allelic series); in the test with HOXC10 [11], 12.7 upbm affinity estimate (log intensity, higher = more binding, comparable within an allelic series). The binding signal was 13.8 upbm affinity estimate (log intensity, higher = more binding, comparable within an allelic series) in the test with VAX1; 12.3 upbm affinity estimate (log intensity, higher = more binding, comparable within an allelic series) with HOXB9 [12]; 11.5 upbm affinity estimate (log intensity, higher = more binding, comparable within an allelic series) in the test with HOXC9 [13]; 11.4 upbm affinity estimate (log intensity, higher = more binding, comparable within an allelic series) with PAX4; 11.1 upbm affinity estimate (log intensity, higher = more binding, comparable within an allelic series) with HOXA2 [14]; 9.01 upbm affinity estimate (log intensity, higher = more binding, comparable within an allelic series) with HOXA7 [15]. The binding signal with HOXA2 [16] was 13.3 upbm affinity estimate (log intensity, higher = more binding, comparable within an allelic series); with HOXB6 [17], 12.8 upbm affinity estimate (log intensity, higher = more binding, comparable within an allelic series).

As for GTAATTAA, the binding signal in the test with HOXB9 [1] is 10.6 upbm affinity estimate (log intensity, higher = more binding, comparable within an allelic series); with HOXA4 [2], 10.9 upbm affinity estimate (log intensity, higher = more binding, comparable within an allelic series); with HOXC9 [3] it was 13.3 upbm affinity estimate (log intensity, higher = more binding, comparable within an allelic series); with VENTX, 13 upbm affinity estimate (log intensity, higher = more binding, comparable within an allelic series); with HOXA7 [4], 12.5 upbm affinity estimate (log intensity, higher = more binding, comparable within an allelic series); with HOXC10 [5], 12.7 upbm affinity estimate (log intensity, higher = more binding, comparable within an allelic series). The binding signal was 10.3 upbm affinity estimate (log intensity, higher = more binding, comparable within an allelic series) with HOXB6 [6]; 12.6 upbm affinity estimate (log intensity, higher = more binding, comparable within an allelic series) with HOXB9 [7]; 13.2 upbm affinity estimate (log intensity, higher = more binding, comparable within an allelic series) with HOXC9 [8]; 13.2 upbm affinity estimate (log intensity, higher = more binding, comparable within an allelic series) in the test with HOXC9 [9]; 14.3 upbm affinity estimate (log intensity, higher = more binding, comparable within an allelic series) with HOXA4 [10]; 12.9 upbm affinity estimate (log intensity, higher = more binding, comparable within an allelic series) with HOXC10 [11]. Also, the binding signal with VAX1 was 13.8 upbm affinity estimate (log intensity, higher = more binding, comparable within an allelic series); with HOXB9 [12], 12.4 upbm affinity estimate (log intensity, higher = more binding, comparable within an allelic series); in the test with HOXC9 [13], 11.3 upbm affinity estimate (log intensity, higher = more binding, comparable within an allelic series); with PAX4, 11.2 upbm affinity estimate (log intensity, higher = more binding, comparable within an allelic series); in the test with HOXA2 [14], 11.1 upbm affinity estimate (log intensity, higher = more binding, comparable within an allelic series); with HOXA7 [15] it was 9.01 upbm affinity estimate (log intensity, higher = more binding, comparable within an allelic series). In addition, the binding signal in the test with HOXA2 [16] is 13.2 upbm affinity estimate (log intensity, higher = more binding, comparable within an allelic series); with HOXB6 [17], 12.9 upbm affinity estimate (log intensity, higher = more binding, comparable within an allelic series).

The values above are taken from paper PMC11006913.
